“And” between values parts separate entries of the source, which are not always exact repeats. Equal values may be shown once. About 79,000 compounds went through this panel and 15% of them were active in at least one assay; those are over-represented in the sample as a whole. The source holds several records for some structures; these can differ, active in one and inactive in another. The source made the active and inactive calls. No stated cut-off is given here; in the data, active means growth inhibition above about 70%; inactive means the rest.
Legend:
[1] = NCI Yeast Anticancer Drug Screen. Data for the rad50 strain (AID 155);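 further: 0% = growth of vehicle-only cultures of the same strain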; details: S. cerevisiae rad50 strain growth inhibition; at 50.0 µM; stronger effect = higher value
Summary of the method: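 Relative growth inhibition (compound vs vehicle) was measured in yeast with a defined repair-gene alteration.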

[2] = NCI Yeast Anticancer Drug Screen. Data for the mec2-1 strain (AID 157); details: S. cerevisiae mec2-1 strain, at 50.0 µM, stronger effect = higher value
Summary of the method: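 Mutant yeast (mec2-1) grown with compound; growth inhibition relative to vehicle control reported.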

[3] = NCI Yeast Anticancer Drug Screen. Data for the sgs1 mgt1 strain (AID 161);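 further: 0% = growth of cultures given vehicle only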; details: S. cerevisiae sgs1 mgt1 strain, at 50.0 µM, stronger effect = higher value
Summary of the method: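 This yeast growth screen uses a strain with defined DNA-repair lesions; compound-treated growth is compared with vehicle-treated growth.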

[4] = NCI Yeast Anticancer Drug Screen. Data for the cln2 rad14 strain (AID 165);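 further: 0% = growth equal to vehicle treated cultures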; details: S. cerevisiae cln2 rad14 strain, at 50.0 µM, stronger effect = higher value
Summary of the method: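 Readout is yeast growth inhibition versus vehicle-treated controls, using a strain with cln2 and rad14 alterations exposed to compound.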

[5] = NCI Yeast Anticancer Drug Screen. Data for the bub3 strain (AID 167); details: S. cerevisiae bub3 mutant strain, at 50.0 µM, stronger effect = higher value
Summary of the method: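 Screening used yeast with an engineered genetic alteration affecting cell cycle control. Compound-exposed cultures were compared with vehicle cultures, and reduced growth was taken as inhibition.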

[6] = NCI Yeast Anticancer Drug Screen. Data for the mlh1 rad18 strain (AID 175); details: S. cerevisiae mlh1 rad18 strain growth inhibition; at 50.0 µM; stronger effect = higher value
Summary of the method: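 Genetically defined yeast (DNA repair-deficient) exposed to compounds; growth inhibition determined relative to vehicle.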

Compound	growth inhibition [1]	growth inhibition [2]	growth inhibition [3]	growth inhibition [4]	growth inhibition [5]	growth inhibition [6]
CC(C)C1CN1CC(O)Cn1ccnc1[N+](=O)[O-] (centres undefined)	-15.2% (inactive)	-17.8% (inactive)	-19.1% (inactive)	0% (inactive)	7.35% (inactive)	-19.2% (inactive)
OCCN=Cc1ccccc1O.OCCN=Cc1ccccc1O.[Ni]	32.2% (inactive)	7.3% (inactive)	17.9% (inactive)	-26.4% (inactive)	12.8% (inactive)	18.4% (inactive)
CC12CC[C]([Hg][I])(CC1)C2(C)C	96.5% (active)	98.6% (active)	99.8% (active)	4.3% (inactive)	74.9% (active)	84.8% (active)
Cc1ccc(CCl)c(C)c1	-21.1% (inactive)	8.4% (inactive)	-6.95% (inactive)	–	5.45% (inactive)	-19% (inactive)
CCC/C=C/C=C/C(=O)OC1/C(=C/C(=O)OC)CC2CC(C(C)O)OC(=O)CC(O)CC3CC(OC(C)=O)C(C)(C)C(O)(CC4C/C(=C/C(=O)OC)CC(/C=C/C(C)(C)C1(O)O2)O4)O3 (centres undefined)	15.7% (inactive)	-5.2% (inactive)	-7.85% (inactive)	21.3% (inactive)	6.15% (inactive)	23.1% (inactive)
c1ccc(-c2ccc([As](c3ccccc3)c3ccccc3)cc2)cc1	11.4% (inactive)	4.5% (inactive)	19.6% (inactive)	3.85% (inactive)	7.6% (inactive)	11.8% (inactive)
O=C1CC2OCC=C3CN4CCC56c7ccccc7N1C5C2C3CC46 (centres undefined)	9.65% (inactive)	2.3% (inactive)	4.15% (inactive)	–	8.9% (inactive)	-9.25% (inactive)
O=C1/C(=C\c2cc3ccccc3c3ccccc23)N2CCC1CC2	11.1% (inactive)	-10.2% (inactive)	-12% (inactive)	–	-3.1% (inactive)	1% (inactive)
c1ccc(CN2CCNCC2)cc1	-8.35% (inactive)	-14.4% (inactive)	1.9% (inactive)	-14.1% (inactive)	4.9% (inactive)	-9.7% (inactive)
CC(C)N1COC2Cc3ccccc3CC21 (centres undefined)	-7.15% (inactive)	1.65% (inactive)	-29% (inactive)	10.1% (inactive)	–	-16.9% (inactive)
O=c1oc2ccccc2c(O)c1C(c1ccc(O)cc1)c1c(O)c2ccccc2oc1=O	-1.35% (inactive)	3.1% (inactive)	-6.4% (inactive)	-2.95% (inactive)	-3% (inactive)	-33.9% (inactive)
O=C(O)COc1nc(Cl)c(Cl)cc1Cl	3.3% (inactive)	6% (inactive)	12.5% (inactive)	-1.75% (inactive)	–	1.15% (inactive)
O=[N+]([O-])c1c(F)cc(F)c([N+](=O)[O-])c1F	-29.5% (inactive)	-6.15% (inactive)	-11.6% (inactive)	-28.2% (inactive)	-4.75% (inactive)	52.9% (inactive)
CN1CCC2=C(c3ccccc3)c3ccccc3C2C1 (centres undefined)	10.3% (inactive)	-0.55% (inactive)	13.4% (inactive)	-9.85% (inactive)	3.8% (inactive)	3.55% (inactive)
O=C(O)c1ccccc1.O=C(O)c1ccccc1.O=C(O)c1ccccc1.O=C(O)c1ccccc1.[Cu].[Cu]	17.4% (inactive)	-10% (inactive)	10.8% (inactive)	3.85% (inactive)	1.85% (inactive)	17.1% (inactive)
CN(C)P(N)(=S)N(C)C	-2.75% (inactive)	-9.15% (inactive)	-1.3% (inactive)	-15.8% (inactive)	–	-7.05% (inactive)
NNC(=O)c1ccc(O)cc1	1.15% (inactive)	-2.65% (inactive)	-13.3% (inactive)	-17.4% (inactive)	-0.05% (inactive)	18.2% (inactive)
C1=C/CCC2NC2C/C=C/CCC/1 (centres undefined)	-6.8% (inactive)	-20.4% (inactive)	-10.6% (inactive)	-18.4% (inactive)	–	-19.6% (inactive)
CC[N+](C)(CC)CCC(C(=O)NC)(c1ccccc1)c1ccccc1	-2.45% (inactive)	-1.35% (inactive)	-22.8% (inactive)	-34.6% (inactive)	0.05% (inactive)	-19.1% (inactive)
NNC(=O)Nc1nn[nH]n1	1.75% (inactive) and -6.75% (inactive)	8.2% (inactive) and 8.5% (inactive)	10.2% (inactive) and -6.75% (inactive)	-19.4% (inactive) and 6% (inactive)	-15% (inactive) and 12.6% (inactive)	7.95% (inactive) and -3.6% (inactive)
O=C(NC(CSC(c1ccccc1)(c1ccccc1)c1ccccc1)C(=O)O)OCc1ccccc1 (centres undefined)	63.7% (inactive)	99.5% (active)	98.5% (active)	51.9% (inactive)	47.6% (inactive)	58.8% (inactive)
CCCCOP(=O)(/C=C/c1ccccc1)OCCCC	86.3% (active)	77.9% (active)	80.2% (active)	24.7% (inactive)	74.2% (active)	80.8% (active)

Compound	growth inhibition [1]	growth inhibition [2]	growth inhibition [3]	growth inhibition [4]	growth inhibition [5]	growth inhibition [6]
CNc1cc(Cl)c(C#N)c(Cl)c1	-2.6% (inactive)	-2.7% (inactive)	-0.7% (inactive)	-39.2% (inactive)	-24.6% (inactive)	9.25% (inactive)
O=[N+]([O-])c1ccc(C2C3C(c4ccccc4)=NCCCN32)cc1 (centres undefined)	-0.2% (inactive)	12.2% (inactive)	-8% (inactive)	-15.2% (inactive)	–	-14.7% (inactive)
Cc1cccc(N=Nc2ccc(N(C)C)cc2)c1	-8.45% (inactive)	-36.6% (inactive)	2.4% (inactive)	-29.6% (inactive)	-8.6% (inactive)	-13.3% (inactive)
CC(=O)OC1CCC2(C)C(=CCC3C2CCC2(C)C(Oc4ccccc4)CCC32)C1 (centres undefined)	-42.7% (inactive)	-28.4% (inactive)	-33.6% (inactive)	3.55% (inactive)	–	-46.1% (inactive)
NC(N)=Nc1c(N)ncnc1N	-4.9% (inactive)	6.2% (inactive)	4.4% (inactive)	-2.65% (inactive)	–	-4.45% (inactive)
NCCN.NCCN.O=C([O-])C(=O)[O-].[Cl-].[Co+3]	-22.4% (inactive)	-16.7% (inactive)	-31.8% (inactive)	-0.45% (inactive)	-24.6% (inactive)	-29.8% (inactive)
c1ccc(C2=NCN3CC23c2ccccc2)cc1 (centres undefined)	-3.6% (inactive)	2.2% (inactive)	14.4% (inactive)	13.4% (inactive)	–	3.45% (inactive)
CN1C(=O)C(=Cc2cccc([N+](=O)[O-])c2)C(=O)N(C)C1=O	17.4% (inactive)	14.3% (inactive)	2.15% (inactive)	26.1% (inactive)	–	-9.55% (inactive)
CN1CCN(Cc2ccccc2)CC1CC#N (centres undefined)	-17.3% (inactive)	-34.8% (inactive)	-24.1% (inactive)	–	2.65% (inactive)	-30.9% (inactive)
CC[As](=O)(O)c1ccc(I)cc1	3.6% (inactive)	-8.4% (inactive)	-1.95% (inactive)	-11.8% (inactive)	12.8% (inactive)	5.95% (inactive)
Cc1cc2c(C(C)C)c(O)c(O)c(C=O)c2c(O)c1-c1c(C)cc2c(C(C)C)c(O)c(O)c(C=O)c2c1O	47.7% (inactive) and 59.2% (inactive)	52.6% (inactive) and 71.2% (active)	41.1% (inactive) and 46.5% (inactive)	–	49.1% (inactive) and 43.6% (inactive)	60.2% (inactive) and -27% (inactive)
CCOC(=O)C(Br)Br	20% (inactive)	-2.7% (inactive)	-13.9% (inactive)	22.2% (inactive)	–	10.6% (inactive)
O=NNc1ccc2ccccc2n1	-17.1% (inactive)	23.5% (inactive)	-2% (inactive)	14.6% (inactive)	3.2% (inactive)	-6.95% (inactive)
CCCC1(CCS)C(=O)NC(=O)NC1=O	-12.9% (inactive)	-33.7% (inactive)	-13.3% (inactive)	5.25% (inactive)	2.3% (inactive)	9.15% (inactive)
COc1ccc(Cc2nccc3cc(OC)c(OC)cc23)cc1OC	-4.15% (inactive) and -16.3% (inactive)	-19.4% (inactive) and -28% (inactive)	-6.9% (inactive) and 11.4% (inactive)	–	-11.7% (inactive) and -7.9% (inactive)	-21.1% (inactive) and -29.4% (inactive)
Cc1coc2c1CCC(C)C2 (centres undefined)	-6.65% (inactive)	-24.8% (inactive)	-5.5% (inactive)	1.55% (inactive)	–	-5.9% (inactive)
CCCCOc1ccc([As](=O)(O)O)cc1	-17.4% (inactive)	-10.2% (inactive)	4.3% (inactive)	-19.2% (inactive)	16.1% (inactive)	5.65% (inactive)
O=C(COc1ccc(Cl)cc1C(=O)O)Nc1cccc(NC(=O)Nc2cccc(S(=O)(=O)F)c2)c1	2.3% (inactive)	-13.3% (inactive)	-12.9% (inactive)	-17.9% (inactive)	–	11.6% (inactive)
CCCCCCNC(=O)C(C)Br (centres undefined)	-7.35% (inactive)	4.9% (inactive)	-0.55% (inactive)	-12.4% (inactive)	9.95% (inactive)	1.85% (inactive)
Cc1ccc(NP(=S)(Nc2ccc(C)cc2C)Nc2ccc(C)cc2C)c(C)c1	18.3% (inactive)	-1.6% (inactive)	-3.1% (inactive)	17.9% (inactive)	2.7% (inactive)	9.55% (inactive)
CCCCCCCCCCBr	30.4% (inactive)	17.2% (inactive)	-12.4% (inactive)	–	17.1% (inactive)	-37.6% (inactive)

Source: PubChem BioAssay (NCI)
